In the library only some 4.7% were active in any assay of this set; here they are far more common.
TRHR agonist-1: agonists of human TRH receptor. P34981. 360,000 tested, 0.18% active. activation, % at 2 µM. TRHR cells, calcium flux fluo-8, FDSS agonist mode. AID 493084; further: 0% is about no effect
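TRHR-expressing cells, plated overnight in medium with 10% serum, were loaded with fluo-8 calcium dye at room temperature. After a 10 s baseline, library compound was pin-added and calcium release was recorded kinetically (ex 480/em 530) as agonist response.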
D1 antagonist: human D1 dopamine receptor antagonism. activity change, negative = inhibition, % at 10 µM. 360,000 tested, 3.2% active. P21728. HEK293 TREx D1 cells, calcium flux, dopamine EC80; hits give low values; in the data active means activity change below about -30%; further: on the % scale 0 is the no-effect control and ±100 the full control effect
Target sequence (P21728 whole entry, looked up): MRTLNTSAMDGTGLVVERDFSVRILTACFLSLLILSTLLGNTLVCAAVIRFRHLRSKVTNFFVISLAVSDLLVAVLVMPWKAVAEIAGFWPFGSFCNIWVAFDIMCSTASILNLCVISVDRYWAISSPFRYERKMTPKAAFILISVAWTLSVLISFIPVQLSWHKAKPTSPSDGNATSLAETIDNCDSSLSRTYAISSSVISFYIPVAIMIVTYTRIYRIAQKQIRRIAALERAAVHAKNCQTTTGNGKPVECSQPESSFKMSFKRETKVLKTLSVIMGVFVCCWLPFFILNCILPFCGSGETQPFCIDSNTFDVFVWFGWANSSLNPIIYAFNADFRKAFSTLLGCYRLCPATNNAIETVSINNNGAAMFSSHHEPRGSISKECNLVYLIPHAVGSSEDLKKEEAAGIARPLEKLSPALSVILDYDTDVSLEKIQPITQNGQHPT
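Compound effects on dopamine-evoked calcium signalling were measured in tetracycline-induced HEK293 Trex D1 cells. Dopamine at EC80 followed a 180 s compound pre-read, and fluorescence was tracked kinetically for 180 s more.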
TRHR enhancer-1: TRH receptor (human) allosteric enhancement; P34981; TRHR cells, fluo-8 calcium fluorescence, EC20 TRH enhancement; enhancement, % at 2 µM; 360,000 tested, 0.66% active; AID 493056; in the data active means enhancement above about 30%; further: 0% is about no effect
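TRHR-expressing cells loaded with fluo-8 calcium dye were read kinetically (ex 480/em 530) during compound addition, then stimulated with an EC20 of TRH (10 nM final). Enhancement of the Gq-mediated intracellular calcium response was scored.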
D1 ag: agonists of human D1 dopamine receptor. P21728. HEK293 T-REx D1 cells, calcium flux, agonist mode. activation, % at 2 µM. 360,000 tested, 1% active. AID 504660; further: 0% is about no effect
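Agonism was scored from calcium flux recorded over 180 s (1 read/s) after pintool compound addition, following a 10-cycle baseline. Cells were inducible force-coupled HEK293 TREx D1, plated overnight at 30 C and loaded with no-wash calcium dye.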
D1 PAM: enhances dopamine response at the human D1 receptor; HEK293 TREx D1 cells, calcium flux, dopamine EC20 potentiation; 360,000 tested, 0.036% active; potentiation, % at 10 µM; AID 504651; P21728; in the data active means potentiation above about 30%; further: 0% is about no effect
TRHR enhancer-2: confirmation of human TRH receptor allosteric enhancers. shares compounds with TRHR enhancer-1. TRH receptor cell assay, enhancer confirmation qHTS. activity change, negative = inhibition, % at 46.1 µM. 970 tested, under 10 active. AID 493076; active means well fitted curve in the direction sought with a large enough effect; inconclusive means small, poorly fitted or top-dose-only effect, or another doubt; inactive means no such curve, though single readings can be large; an effect the other way counts as inactive or inconclusive;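 further: compound effect scored on response to added TRH at EC20 of 10 nM; 0% is about no effect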
TRHR agonist-2: human TRH receptor agonism confirmation; shares compounds with TRHR enhancer-1; TRHR-expressing cells, agonist activation read-out; Potency, µM (doses to about 46.1 µM), for the others: at the highest dose activation, hits mostly activators; 970 tested, 8% active; AID 493078; active means well fitted curve in the direction sought with a large enough effect; inconclusive means small, poorly fitted or top-dose-only effect, or another doubt; inactive means no such curve, though single readings can be large; an effect the other way counts as inactive or inconclusive; further: potency means the concentration at half of the fitted maximal effect; 0% is about no effect; nearly all actives have a fitted effect of over 75% in size
The depositor's hits bear a star; ? = inconclusive; . = no result given. Unless noted, no stated cut-off is given here; in the data, active means activation above about 30%; inactive means the rest.

SMILES	TRHR agonist-1	D1 antagonist	TRHR enhancer-1	D1 ag	D1 PAM	TRHR enhancer-2	TRHR agonist-2
CCN(CC)S(=O)(=O)c1nnc(NC(=O)c2ccc(Br)cc2)s1	0	-1	-2	2	-1	.	.
CCN(CC)c1ccc(N)cc1S(=O)(=O)Nc1ccc(OC)cc1	0	1	-1	1	-6	.	.
CC(C)C(=O)Nc1nnc(NC(=S)Nc2ccccc2)s1	0	-7	50*	3	11	-3	1%
O=C(COc1ncnc2ccccc12)NCCc1ccccc1	0	-44*	58*	2	-10	-2	-1%
O=C(N/N=C/c1c(O)n(Cc2ccccc2)c(=O)c2ccccc12)c1cccnc1	30*	10	4	47*	4	-1	21µM*
C=C(C)C(=O)Nc1cccc(C2=NOC3(C2)C[C@@H](C(N)=O)N(C(=O)c2cc([N+](=O)[O-])cc([N+](=O)[O-])c2)C3)c1 (some centres undefined)	0	-16	0	1	-2	.	.
COc1ccc(NC(=O)c2cc3c(=O)n(Cc4cccnc4)ccc3nc2C)cc1Cl	-1	-1	1	1	-3	.	.
CC1CCN(CC(=O)N2c3ccccc3CC2C)CC1 (centres undefined)	-2	1	0	5	-2	.	.
CCOc1ccccc1NC(=O)NC1CC2CCCC(C1)N2Cc1nnnn1CCc1ccccc1 (centres undefined)	61*	10	-1	3	7	-7	2%
N#Cc1c(-c2ccccc2)cc(-c2ccc3c(c2)OCO3)[nH]c1=O	-1	11	53*	0	-2	-6	3%
Cc1ccc(Nc2c3c(nc4nncn24)CCC3)c(C)c1	-2	-2	0	3	-2	.	.
Cc1ccc(C)c(N2CCN(C(=O)CSCc3ccccc3Cl)CC2)c1	0	-2	-1	4	-1	.	.
Cc1ccccc1NC(=O)CN1CCC(n2nnc3ccccc32)CC1	-1	2	3	1	-1	.	.
CCN(CC)N=Nc1ccc(S(N)(=O)=O)cc1	0	-5	58*	9	-7	3	3%
CN(C)S(=O)(=O)Oc1ccc(C(=O)Nc2cccc(Cl)c2)cc1	-1	-47*	5	24	-7	.	.
CCOC(=O)C(Cc1cc(C(C)=O)ccc1OCC)C(=O)OCC	0	3	-4	0	-7	.	.
Cc1c(C(=O)NCC(c2ccc(Cl)cc2)N2CCOCC2)oc2ccccc12 (centres undefined)	0	-1	-2	2	-1	.	.
COc1ccc(C(C)=O)cc1COC(=O)Cc1cc(OC)c(OC)c(OC)c1	29	-4	-3	7	-4	-4	-1%
COc1ccc(N2CCN(CC(=O)N3c4ccccc4CC3C)CC2)cc1 (centres undefined)	0	5	41*	2	-3	?	1%
Cn1c(=O)c(N)c2c3c(c(Br)ccc31)C(=O)c1ccccc1-2	60*	-9	-5	73*	-5	-5	18µM*
COCCc1nn2c(=O)cc(COC(=O)c3ccccc3C)nc2s1	1	3	8	13	-1	.	.
C=C[C@@H]1c2ccccc2N(S(=O)(=O)c2ccc(C)cc2)[C@H](c2ccc(OC(C)=O)cc2)C1(C#N)C#N	0	-8	3	4	-2	.	.
Cc1cccc(-n2c(C)cc(C(=O)C(=O)Nc3ccccc3F)c2C)c1C	-1	-1	2	1	-2	.	.
Cc1nn(CC(=O)Nc2ccc3c(c2)nc2n3CCN(C3CCCCC3)C2)c(=O)c2ccccc12	0	1	46*	1	-3	6	6%
COc1cccc(N2CCN(c3ncc4c(n3)CCN(Cc3ccc(Br)cc3)C4)CC2)c1	0	5	-4	0	-1	.	.
SMILES	TRHR agonist-1	D1 antagonist	TRHR enhancer-1	D1 ag	D1 PAM	TRHR enhancer-2	TRHR agonist-2
O=C(NCC(c1ccc(Cl)cc1)N1CCCCC1)c1ccccc1 (centres undefined)	-1	4	-4	-2	1	.	.
COc1cc(C#N)c(NC(=O)CN2CCC(C(N)=O)CC2)cc1OC	0	-1	61*	6	5	-5	6%
Cc1nn(C(C)C(=O)NCc2cccc(F)c2)c(=O)c2c1sc1ccccc12 (centres undefined)	0	4	-5	1	-2	.	.
CCN(C(=O)C1CCCN(c2ncnc3c2nc2n3CCCCC2)C1)c1cccc(C)c1 (centres undefined)	-1	-1	2	-1	0	.	.
Cc1nc(SCCOc2ccccc2)[nH]c(=O)c1Cc1ccccc1	0	0	2	1	-2	.	.
CC(C)CCNC(=O)CCn1c(=S)oc2ccccc21	0	-9	53*	0	-6	0	2%
CCc1ccc(CN(C)Cc2nc(-c3cccc(Cl)c3)no2)nc1	0	4	48*	1	3	-11	9%
COc1ccc(OC)c(CCNC(=O)c2c3c(nc4ccccc24)C(=O)N(C2CCCCC2)C3)c1	0	-3	5	1	4	.	.
CCc1ccc(C2=C(C)C(N3CCC(C(=O)NCCc4ccco4)CC3)=NS2(=O)=O)cc1	-1	-21	-7	-1	-4	.	.
Cc1ccc(NC(=O)Cn2nc(-c3ccccc3)nc(Cc3ccccc3)c2=O)cc1	0	-4	3	3	-2	.	.
CCCCn1nnnc1NCc1ccc(OC)c(OC)c1OC	0	26	45*	3	0	-3	2%
Oc1c(Cl)cc(Cl)cc1/C=C/c1ccc2cccc(O)c2n1	42*	-14	-10	114*	-1	?	?
CCOc1ccc(C(=O)Nc2ccc(N3CCN(C)CC3)cc2)cc1[N+](=O)[O-]	1	-10	63*	2	0	7	0%
CCCn1c2ccccc2c2nnc(SC(CC)C(=O)Nc3sc4c(c3C#N)CCCC4)nc21 (centres undefined)	25	.	8	-2	-3	4	-1%
Cc1oc2cc3oc(=O)c(CC(=O)N[C@@H](C)C(=O)NC(Cc4ccc(Cl)cc4)C(=O)O)c(C)c3cc2c1C (some centres undefined)	0	12	44*	1	6	14	3%
O=C(CN(Cc1ccccc1Cl)C(=O)c1csnn1)NCc1ccc2c(c1)OCO2	0	-7	51*	-1	-7	-11	4%
N#Cc1ccccc1S(=O)(=O)N1CCN(C(=O)C2COc3ccccc3O2)CC1 (centres undefined)	0	-1	54*	1	8	-10	?
Cc1cc(C)cc(NC(=O)CN(C)S(=O)(=O)c2ccc3c(c2)CCC(=O)N3)c1	0	-4	7	0	-2	.	.
O=C(Cc1cnn(-c2ccccc2)c1)c1ccc(O)c(O)c1O	0	-4	-1	3	-2	.	.
CCCCC[C@]12Cc3ccccc3C(O1)c1c(cc(C)oc1=O)O2	0	10	12	0	3	.	.

Screening data deposited in PubChem by National Center for Advancing Translational Sciences (NCATS).
